Assay results as given in PubChem BioAssay.
Inconclusive results are not listed. The source made the active and inactive calls.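 The calls were made as follows, unless noted: active = growth inhibition above 25% in both replicates, a cutoff set 3 SD above the mean; inconclusive = above 25% in only one replicate; inactive = the rest.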

Tests used:
[1] = HUVEC growth inhibition – cell-based, human, primary screen (AID 575;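 active = viability at or below 30% in both replicate assays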;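 also: 100% = median of untreated cell wells with 0.1% DMSO on each plate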); details: HUVEC proliferation, CellTiter-Glo luminescence, 72 h; at 10 µM; stronger effect = lower value
[2] = growth inhibitors of H69AR lung tumor, primary screen, human, duplicate replicates (AID 580;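 active = viability at or under a set limit in both replicates, limit being median viability minus 3 SD, cut at about 48% in these data, passing the limit was not always enough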;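 also: 100% = mean luminescence of untreated wells and 0% = no signal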); details: H69AR lung tumor cells viability, ATP luminescence, 72 h; at 10 µM; stronger effect = lower value
[3] = reversal of MRP1-mediated doxorubicin resistance, pilot screen, H69AR cells, doxorubicin co-treatment (AID 601;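 active = viability loss from added drug above about 55%, and viability with drug at most 40%, in both replicates, limit read from the data, passing the limit was not always enough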); details: CellTiter-Glo, 72 h, at 10 µM; for differential viability (reversal): stronger effect = higher value
[4] = 384-well plate pilot, post-Golgi transport modulator project, inhibition of yeast transport mutant growth (AID 636; in the data active = inhibition above about 31%); details: absorbance 615 nm, about 18 h, stronger effect = higher value
[5] = growth suppression of yeast trafficking mutant, preliminary HTS, modulators of trafficking downstream of Golgi apparatus project, 1536-format plate, OD 615 nm (AID 637; in the data active = inhibition above about 30%); details: yeast transport mutant growth, absorbance 615 nm, 18 h; stronger effect = higher value
[6] = OD615 S. cerevisiae growth inhibition, permissive medium, pilot counter-assay, permissive growth control for S. cerevisiae lifespan shortening project (AID 705); details: OD615, 24 h, at 10 µM, stronger effect = higher value
[7] = Restrictive medium S. cerevisiae growth inhibition, OD615, pilot screen of yeast lifespan reduction project, restrictive growth control (AID 706;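 active = growth inhibition above a set limit, 3 SD over mean compound inhibition, in both replicates, cut at about 43% in these data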;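 also: modified DeaD lifespan yeast strain shifted to restrictive glucose medium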); details: OD615, 48 h, at 10 µM, stronger effect = higher value
[8] = viability gain of MRP-1-high H69AR cells under doxorubicin, pilot screen, MRP-1 activator project, CellTiter-Glo, duplicate (AID 807;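 active = viability increase at or above a cutoff of the median across tested compounds plus 3 SD, cut at about 8.5% in these data, passing the limit was not always enough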;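 also: compound pretreatment 18-22 h then 72 h combined with doxorubicin; 0% = doxorubicin alone and 100% = vehicle without doxorubicin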); details: H69AR viability with doxorubicin, CellTiter-Glo luminescence; at 10 µM; stronger effect = higher value
[9] = growth suppression of beta-catenin knockout HCT116, pilot screen, human colon tumor cells (AID 823;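 active = cell viability at or below a set limit in both duplicate runs, the limit being the all-compound median minus 4 SD, cut at about 23% in these data, passing the limit was not always enough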;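 also: 0% = wells killed by 20 µM Hyamine and 100% = untreated DMSO cell wells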); details: CellTiter-Glo, 60 h, at 10 µM, stronger effect = lower value
[10] = growth suppression of PTEN-deleted HCT116, pilot screen, cell-based, HCT116 clonal line, CellTiter-Glo (AID 824;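 active = viability at or below 27.92% in each of two runs, the all-compound median minus 4 SD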;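 also: 0% = 20 µM Hyamine control and 100% = vehicle cell control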); details: 60 h, at 10 µM, stronger effect = lower value
[11] = inhibitors of the yeast RAM network, pilot screen, dse1pr::URA3 reporter, 5-FOA selection (AID 869;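 active = inhibition over a set limit, the all-compound mean plus 3 SD, in both replicate runs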;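 also: 0% = DMSO wells with no growth and 100% = 10 µM 1-NA-PP1 with full growth; RAM network block rescues cells from 5-FOA so hits raise OD615 growth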); details: S. cerevisiae dse1pr::URA3 5-FOA growth, OD615, 2 d; at 10 µM; stronger effect = higher value; strain carries analog-sensitive mutant Cbk1 kinase
[12] = RAM signaling pathway blockade in yeast – S. cerevisiae, Pdr1DBD-CYC8 efflux-inhibited sensitized strain, primary screen (AID 1298;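 active = RAM network inhibition above 8.4% in each of two replicates, 3 SD over the compound average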;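 also: 0% = DMSO untreated cells without growth and 100% = 10 µM 1-NA-PP1 full growth; higher means more yeast growth rescued from 5-FOA killing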); details: S. cerevisiae cbk1-as DSE1-URA3 strain, 5-FOA growth OD615, 2 d; at 50 µM; stronger effect = higher value
[13] = H69AR cells + 2 uM doxorubicin, measured here: viability with 2 uM doxorubicin, stronger effect = lower value
[14] = H69AR cells, compound alone cytotoxicity

Cc1ccc(C)c(NC(=O)C2CCC(C)(C(=O)O)C2(C)C)c1 (centres undefined)
92.1%: viability [3, 13]
97.8%: viability [3, 14]
inactive: viability [1] 98.8% | viability [2] 97.8% | differential viability (reversal) ([3]; H69AR cells + 2 uM doxorubicin) 5.67% | inhibition [4] 2.08% | inhibition [5] -0.79% | growth inhibition [6] -12.8% | growth inhibition [7] -13.8% | viability increase [8] -1.13% | viability [9] 97% | viability [10] 99% | inhibition [11] 0.355% | RAM network inhibition [12] 0.93%

COc1ccc(C)cc1NC(=O)CNC(=O)Cn1ccc2ccccc2c1=O
92.8%: viability [3, 14]
85.9%: viability [3, 13]
inactive: viability [1] 112% | viability [2] 92.8% | differential viability (reversal) ([3]; H69AR cells + 2 uM doxorubicin) 6.84% | inhibition [4] -1.18% | inhibition [5] 1.59% | growth inhibition [6] -17.2% | growth inhibition [7] -3.23% | viability increase [8] -2.41% | viability [9] 89% | viability [10] 90.3% | inhibition [11] 1.96% | RAM network inhibition [12] 5.68%

COCCn1c(=O)[nH]c2cc(C(=O)N3CCN(c4ccccc4OC)CC3)ccc2c1=O
85.8%: viability [3, 14]
inactive: viability [1] 110% | viability [2] 85.8% | differential viability (reversal) ([3]; H69AR cells + 2 uM doxorubicin) -5.65% | inhibition [4] -4.87% | inhibition [5] 0.32% | growth inhibition [6] -3.6% | growth inhibition [7] -7.11% | viability increase [8] -0.61% | viability [9] 104% | viability [10] 99% | inhibition [11] 1.2% | RAM network inhibition [12] 6.96%
91.4%: viability [3, 13]

COC(=O)C1CCN(C(=O)CSc2nnc(-c3ccncc3)o2)CC1
inactive: viability [1] 101% | viability [2] 81.8% | differential viability (reversal) ([3]; H69AR cells + 2 uM doxorubicin) -7.18% | inhibition [4] 1.43% | inhibition [5] 19.1% | growth inhibition [6] -0.605% | growth inhibition [7] -6.21% | viability increase [8] 1.44% | viability [9] 102% | viability [10] 102% | inhibition [11] 1.91% | RAM network inhibition [12] -1.1%
89%: viability [3, 13]
81.8%: viability [3, 14]

COc1ccc(-c2nc(N3CCCC3)[nH]c(=O)c2C#N)cc1
85.8%: viability [3, 13]
87.9%: viability [3, 14]
inactive: viability [1] 97% | viability [2] 87.9% | differential viability (reversal) ([3]; H69AR cells + 2 uM doxorubicin) 2.17% | inhibition [4] -1.45% | inhibition [5] 0.79% | growth inhibition [6] 0.51% | growth inhibition [7] 0.48% | viability increase [8] -0.94% | viability [9] 104% | viability [10] 90.7% | inhibition [11] 1.63% | RAM network inhibition [12] 3.39%

O=C(NCCN1CCN(c2ccccc2)CC1)c1ccc(NC(=O)C2CCCO2)cc1 (centres undefined)
100%: viability [3, 13]
108%: viability [3, 14]
inactive: viability [1] 96.9% | viability [2] 108% | differential viability (reversal) ([3]; H69AR cells + 2 uM doxorubicin) 8.13% | inhibition [4] -3.82% | inhibition [5] -0.48% | growth inhibition [6] -5.63% | growth inhibition [7] -8.76% | viability increase [8] -1.13% | viability [9] 95.6% | viability [10] 101% | inhibition [11] 1.66% | RAM network inhibition [12] 2.86%

Cc1nnc(N(Cc2ccco2)C(=O)c2cccc(C#N)c2)s1
inactive: viability [1] 84.1% | viability [2] 94.6% | differential viability (reversal) ([3]; H69AR cells + 2 uM doxorubicin) -3.37% | inhibition [4] -1.69% | inhibition [5] -6.35% | growth inhibition [6] -6.52% | growth inhibition [7] 6.42% | viability increase [8] -0.66% | viability [9] 103% | viability [10] 98.5% | inhibition [11] 1.8% | RAM network inhibition [12] 4.13%
97.9%: viability [3, 13]
94.6%: viability [3, 14]

O=C(CCCCCn1c(=O)[nH]c2ccsc2c1=O)N1CCCCC1
95%: viability [3, 14]
inactive: viability [1] 102% | viability [2] 95% | differential viability (reversal) ([3]; H69AR cells + 2 uM doxorubicin) 5.84% | inhibition [4] -2.5% | inhibition [5] 7.62% | growth inhibition [6] 1.02% | growth inhibition [7] -1.91% | viability increase [8] -1.28% | viability [9] 96.9% | viability [10] 99% | inhibition [11] 0.36% | RAM network inhibition [12] -0.43%
89.2%: viability [3, 13]

CCC(=O)Oc1ccc2c(C)cc(=O)oc2c1C
90.6%: viability [3, 14]
inactive: viability [1] 91.1% | viability [2] 90.6% | differential viability (reversal) ([3]; H69AR cells + 2 uM doxorubicin) -11.8% | inhibition [4] 0.39% | inhibition [5] 9.21% | growth inhibition [6] -8.37% | growth inhibition [7] 7.31% | viability increase [8] -4.73% | viability [9] 102% | viability [10] 97% | inhibition [11] 0.15% | RAM network inhibition [12] 3.51%
102%: viability [3, 13]

OC(COCC1COc2ccccc2O1)CN1CCc2ccccc2C1 (centres undefined)
inactive: growth inhibition [6] -28.7% | growth inhibition [7] -12.5% | viability increase [8] -2.72% | viability [9] 86.4% | viability [10] 90.8% | RAM network inhibition [12] 1.37%

Cc1ccc(-c2nc(CSCC(=O)N3CCN(C(=O)c4ccco4)CC3)c(C)o2)cc1
inactive: growth inhibition [6] -4.69% | growth inhibition [7] 14.9% | viability increase [8] -1.03% | viability [9] 76.4% | viability [10] 76.5% | RAM network inhibition [12] 6.53%

O=C(OCC1COc2ccccc2O1)c1c(F)cccc1F (centres undefined)
inactive: growth inhibition [6] -5.97% | growth inhibition [7] -0.835% | viability increase [8] 2.01% | viability [9] 93% | viability [10] 95.8% | RAM network inhibition [12] 7.73%

CCCCn1c(CNC(C)=O)nc2ccccc21
inactive: growth inhibition [6] -2.36% | growth inhibition [7] 0.94% | viability increase [8] -1.24% | viability [9] 98.1% | viability [10] 100% | RAM network inhibition [12] 1.93%

O=C(CSc1nc2ccccc2o1)NCc1ccc2c(c1)OCO2
inactive: growth inhibition [6] -8.6% | growth inhibition [7] -2.3% | viability increase [8] 4.28% | viability [9] 94.8% | viability [10] 83.9% | RAM network inhibition [12] 2.68%

Cc1ccccc1-n1c(Cn2c(=O)sc3ccccc32)nnc1SC(C)C
inactive: growth inhibition [6] 5.19% | growth inhibition [7] 6.75% | viability increase [8] -0.49% | viability [9] 84% | viability [10] 78.4% | RAM network inhibition [12] 6.91%

O=C(NCc1cccs1)C(Cc1ccccc1)NS(=O)(=O)c1cccs1 (centres undefined)
inactive: viability [1] 95.7% | viability [2] 91.7% | differential viability (reversal) ([3]; H69AR cells + 2 uM doxorubicin) 4.5% | inhibition [4] -3.16% | inhibition [5] 5.08% | growth inhibition [6] -17.7% | growth inhibition [7] -8.73% | viability increase [8] -1.46% | viability [9] 94.3% | inhibition [11] 1.43% | RAM network inhibition [12] 4.56%
87.2%: viability [3, 13]
91.7%: viability [3, 14]

CCOc1ccc(-n2nnc3c(=O)n(CC(=O)c4ccccc4)cnc32)cc1
inactive: growth inhibition [6] -2.31% | growth inhibition [7] 1.56% | viability increase [8] 0.38% | viability [9] 101% | viability [10] 97% | RAM network inhibition [12] 3.09%

CCCCCOC(=O)CSc1nc2c(c(=O)[nH]c(=O)n2C)n1Cc1ccc(Cl)cc1
inactive: growth inhibition [6] 11.9% | growth inhibition [7] 23.6% | viability increase [8] -3.26% | viability [9] 93.2% | viability [10] 84.7% | RAM network inhibition [12] 2.16%

CC1Cn2c(nnc2-c2ccccc2O)S1 (centres undefined)
inactive: growth inhibition [6] -13.6% | growth inhibition [7] -21.9% | viability increase [8] -1.33% | viability [9] 115% | viability [10] 98.2% | RAM network inhibition [12] 5.23%

COc1ccc(-c2nc(CS(=O)CC(=O)NCc3ccc(Cl)cc3)c(C)o2)cc1 (centres undefined)
inactive: growth inhibition [6] -11.9% | growth inhibition [7] 4.36% | viability increase [8] 0.16% | viability [9] 72.4% | viability [10] 79.9% | RAM network inhibition [12] 7.34%

CCOc1ccc(Cn2nnc(C(=O)Nc3cc(OC)cc(OC)c3)c2N)cc1
inactive: growth inhibition [6] -2.1% | growth inhibition [7] 0.885% | viability increase [8] -5.5% | viability [9] 86% | viability [10] 88% | RAM network inhibition [12] 2.46%

CCCCOc1ccccc1NC(=O)CC1Nc2ccccc2NC1=O (centres undefined)
inactive: growth inhibition [6] 6.14% | growth inhibition [7] 0.91% | viability increase [8] -6.18% | RAM network inhibition [12] 7.51%

Cc1cc(=S)cc(C)n1CCCn1ccnc1
inactive: growth inhibition [6] -1.13% | growth inhibition [7] -26.5% | viability increase [8] -0.81% | viability [9] 103% | viability [10] 99.7% | RAM network inhibition [12] 3.26%

CC(C)c1ccc(-c2nc(N3CCCCC3)[nH]c(=O)c2C#N)cc1
88.3%: viability [3, 14]
87.5%: viability [3, 13]
inactive: viability [1] 83.3% | viability [2] 88.3% | differential viability (reversal) ([3]; H69AR cells + 2 uM doxorubicin) 0.79% | inhibition [4] 0.92% | inhibition [5] -3.49% | growth inhibition [6] -17.7% | growth inhibition [7] 3.37% | viability increase [8] -2.54% | viability [9] 102% | inhibition [11] 2.5% | RAM network inhibition [12] 8.32%

CC(C)=CC(=O)OCC(=O)NC(=O)NC(C)(C)C
97%: viability [3, 14]
inactive: viability [1] 103% | viability [2] 97% | differential viability (reversal) ([3]; H69AR cells + 2 uM doxorubicin) -3.87% | inhibition [4] 0.52% | inhibition [5] -3.97% | growth inhibition [6] 1.02% | growth inhibition [7] 3.65% | viability increase [8] -3.01% | viability [9] 104% | inhibition [11] 2.76% | RAM network inhibition [12] 2.91%
101%: viability [3, 13]

COc1ccc(CCn2c(N)c(S(=O)(=O)c3cccs3)c3nc4ccccc4nc32)cc1OC
inactive: growth inhibition [6] -4.55% | growth inhibition [7] -27.6% | viability increase [8] -2.53% | viability [9] 91.6% | viability [10] 85.1% | RAM network inhibition [12] 8.59%

Cc1cc(NC(=O)CSc2nc3c(c(=O)n2CCc2ccccc2)SC(C)C3)no1 (centres undefined)
inactive: growth inhibition [6] -12.6% | growth inhibition [7] -12.3% | viability increase [8] -1.68% | viability [9] 89.5% | viability [10] 96.6% | RAM network inhibition [12] 5.21%

CCOC(=O)c1c(CN2CCCCC2)n(C)c2cc(Br)c(O)c(CN(C)C)c12
inactive: growth inhibition [6] -16.8% | growth inhibition [7] 5.7% | viability increase [8] -2.65% | viability [9] 75.7% | viability [10] 79.5% | RAM network inhibition [12] 0.94%
